This note sets out measurements from PubChem BioAssay.

Experiment [1] concerns Plasmodium falciparum Sir2 (PF13_0152, Sir2A). The experiment in a line: pfSir2 binders on small-molecule microarrays, primary screen, biochemical, small-molecule microarray, 635 nm fluorescence (AID 1098).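 Note: score merges spot fluorescence intensity with its signal-to-noise ratio.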 The conditions noted are these: small-molecule microarray binding, fluorescence 635 nm; higher = more signal.
A short description of experiment [2]: small-molecule microarray binders of probe aDKK1, primary screen, biochemical, biotinylated probe, 635/667 nm fluorescence (AID 1099).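 Note: score merges 667nm spot fluorescence with signal to noise across triplicate slides.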 The settings on record: higher = more signal.
Experiment [3] can be described thus: small-molecule microarray binders of probe aCHRDL2, primary screen, biochemical, biotinylated probe, 635/667 nm fluorescence (AID 1100). The conditions noted are these: higher = more signal.
Experiment [4] can be described thus: splicing luciferase reporter signal modulators, primary screen, spliceosome inhibition project, cell-based, HEK293, splice +/- reporter (AID 1101).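 Note: HEK293 cells carrying a splicing-competent luciferase reporter gene; test concentration not given here.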 The conditions noted are these: luminescence, 24 h, higher = more signal, called active from +8 up or from −8 down.
The target of experiment [5] is Fibroblast growth factor 10 (Homo sapiens) (UniProt O15520). The experiment is described as follows: FGF10 binders on small-molecule microarrays, primary screen, biochemical, small-molecule microarray, 635 nm fluorescence (AID 1102). The conditions noted are these: FGF10 binding, fluorescence 635 nm, higher = more signal.
Experiment [6] concerns glycogen synthase kinase-3 (GSK3A per assay name; protocol says GSK3B). The experiment in a line: GSK3 binders on small-molecule microarrays, primary screen, biochemical, small-molecule microarray, 635 nm fluorescence, GSK3A (AID 1103). Note: the record names both GSK3A and GSK3B. The conditions noted are these: small-molecule microarray binding, fluorescence 635 nm; higher = more signal.
The target of experiment [7] is Epidermal growth factor receptor (Homo sapiens) (UniProt P00533). The experiment is described as follows: EGFR binders on small-molecule microarrays, primary screen, biochemical, small-molecule microarray, 635 nm fluorescence (AID 1104).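 Note: score merges 667 nm emission intensity with spot signal to noise over triplicate slides.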 The settings on record: EGFR binding, higher = more signal.
The target of experiment [8] is Follistatin-related protein 3 (Homo sapiens) (UniProt O95633). The experiment in a line: FSTL3 binders on small-molecule microarrays, primary screen, biochemical, small-molecule microarray, 635 nm fluorescence (AID 1105).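 Note: score merges emission near 667 nm and signal to noise per printed spot across three slides.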 The settings on record: FSTL3 binding, higher = more signal.
In experiment [9] the target is Dickkopf-related protein 1 (Homo sapiens) (UniProt O94907). The experiment is described as follows: DKK1 binders on small-molecule microarrays, primary screen, biochemical, small-molecule microarray, 635 nm fluorescence scan (AID 1106).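 Note: score merges emission near 667 nm with signal to noise over three replicate slides.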 The conditions noted are these: DKK1 binding, higher = more signal.
Experiment [10] relates to Inhibin beta A chain (activin A). The experiment in a line: INHBA (activin A) binders on microarrays, primary screen, biochemical, small-molecule microarray, 635 nm fluorescence scan (AID 1107).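 Note: mouse activin A protein probed at 4.33 µg/mL on printed slides; score merges bound-protein fluorescence near 667 nm with spot signal-to-noise.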 The conditions noted are these: small-molecule microarray binding, higher = more signal.
The subject of experiment [11] is Human papillomavirus type 1a protein E7 (residues 44-93). The experiment in a line: HPV1a E7 fragment binders on microarrays, primary screen, biochemical, small-molecule microarray, residues 44-93, 635 nm fluorescence (AID 1108).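 Note: E7 fragment applied at 1 µg/mL in TBST for 1 h at 4 C; score combines spot fluorescence with its signal to noise ratio.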 The settings on record: small-molecule microarray binding, fluorescence 635 nm; higher = more signal.
The nature of experiment [12]: modulators of HCV replicon luciferase signal, primary screen, HCV replication inhibitor project, Huh7 cells, luciferase reporter (AID 1109).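 Note: huh7 hepatoma cells harbouring a luciferase neomycin HCV replicon reporter; luciferase luminescence as measure of HCV replicon replication; test concentration not given here.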 The conditions noted are these: 48 h, higher = more signal.
The target in experiment [13] is Left-right determination factor 2 (Homo sapiens) (UniProt O00292). The experiment in a line: LEFTY2 binders on small-molecule microarrays, primary screen, biochemical, small-molecule microarray, 635 nm fluorescence scan (AID 1110). The settings on record: LEFTY2 binding, higher = more signal.
For experiment [14], the target named is Calmodulin-1 (Homo sapiens) (UniProt P0DP23). The experiment is described as follows: CALM1 binders on microarrays, EGTA buffer, profiling panel, biochemical, small-molecule microarray, Cy5-labelled CALM1 (AID 1111).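 Note: labelled calmodulin applied in Tris saline Tween buffer holding calcium plus EGTA and DTT.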 The conditions noted are these: Cy5-CALM1 binding fluorescence, higher = more signal.
For experiment [15] the target is unchanged. The experiment is described as follows: calcium-bound CALM1 binders on microarrays, profiling panel, artefact control for SMM control-protein annotation, biochemical, small-molecule microarray, Cy5-labelled CALM1, plus calcium (AID 1112).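 Note: score merges spot fluorescence with signal to noise from triplicate slides.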 The conditions noted are these: Cy5-CALM1 binding fluorescence, higher = more signal.
The nature of experiment [16]: small-molecule microarray binders of probe aWnt5a, primary screen, biochemical, biotinylated probe, 635/667 nm fluorescence (AID 1113).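 Note: score merges 667 nm fluorescence intensity with signal-to-noise per printed feature.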 The settings on record: higher = more signal.
Experiment [17] can be described thus: small-molecule microarray binders of probe aShh, primary screen, biochemical, biotinylated probe, 635/667 nm fluorescence (AID 1114).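 Note: probe is biotin-labelled aShh protein from a stem cell growth factor screen; measures binding of labelled protein to compounds printed on the slide; score merges feature fluorescence at 667 nm with signal-to-noise.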 The conditions noted are these: higher = more signal.
The nature of experiment [18]: small-molecule microarray binders of probe aNog, primary screen, biochemical, biotinylated probe, 635/667 nm fluorescence (AID 1115).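 Note: probe is biotinylated aNog protein used at 0.15 µg/mL for 1 h at 4 C; z-score combines 667 nm fluorescence of each spot with its signal to noise.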 The settings on record: higher = more signal.
Experiment [19] has as its target Torsin-1A-interacting protein 1 (Homo sapiens) (UniProt Q5JTV8). The experiment is described as follows: LAP1 binders from COS7 cell lysate, primary screen, small-molecule microarray, 635/667 nm fluorescence (AID 1116). The conditions noted are these: COS7-hLAP1 lysate binding, 635 nm fluorescence, higher = more signal.
The target of experiment [20] is Alpha-bungarotoxin (Bungarus multicinctus) (UniProt P60615). The experiment in a line: alpha-bungarotoxin binders on microarray, profiling panel, artefact control for SMM control protein annotation, biochemical, small-molecule microarray, Alexa647 label, 635/667 nm fluorescence (AID 1117). The settings on record: alpha-BTX-A647 binding fluorescence, higher = more signal.

Several values for one entry are separate records, joined by “and”; a condition that tells them apart may be missing. Equal values may be shown once. Activity calls are given as the source filed them.

Chain of Fibroblast growth factor 10 (Homo sapiens) (O15520 whole entry, looked up): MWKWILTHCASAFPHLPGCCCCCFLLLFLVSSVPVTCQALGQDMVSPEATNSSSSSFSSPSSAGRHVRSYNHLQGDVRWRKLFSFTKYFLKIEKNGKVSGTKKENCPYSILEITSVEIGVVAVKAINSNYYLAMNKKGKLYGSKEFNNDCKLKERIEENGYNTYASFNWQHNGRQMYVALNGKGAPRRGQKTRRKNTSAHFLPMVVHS
Chain of Alpha-bungarotoxin (Bungarus multicinctus) (P60615 whole entry, looked up): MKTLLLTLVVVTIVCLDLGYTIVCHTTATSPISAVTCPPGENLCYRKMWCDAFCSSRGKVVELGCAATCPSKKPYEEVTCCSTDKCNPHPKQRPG
Chain of Dickkopf-related protein 1 (Homo sapiens) (O94907 whole entry, looked up): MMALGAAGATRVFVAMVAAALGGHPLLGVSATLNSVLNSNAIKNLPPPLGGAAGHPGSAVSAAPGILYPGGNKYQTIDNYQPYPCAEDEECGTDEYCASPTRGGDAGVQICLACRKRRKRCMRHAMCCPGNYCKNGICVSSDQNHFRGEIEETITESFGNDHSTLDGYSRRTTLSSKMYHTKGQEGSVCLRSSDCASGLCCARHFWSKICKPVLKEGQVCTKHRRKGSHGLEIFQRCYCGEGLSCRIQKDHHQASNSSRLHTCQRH
Chain of Torsin-1A-interacting protein 1 (Homo sapiens) (Q5JTV8 whole entry, looked up): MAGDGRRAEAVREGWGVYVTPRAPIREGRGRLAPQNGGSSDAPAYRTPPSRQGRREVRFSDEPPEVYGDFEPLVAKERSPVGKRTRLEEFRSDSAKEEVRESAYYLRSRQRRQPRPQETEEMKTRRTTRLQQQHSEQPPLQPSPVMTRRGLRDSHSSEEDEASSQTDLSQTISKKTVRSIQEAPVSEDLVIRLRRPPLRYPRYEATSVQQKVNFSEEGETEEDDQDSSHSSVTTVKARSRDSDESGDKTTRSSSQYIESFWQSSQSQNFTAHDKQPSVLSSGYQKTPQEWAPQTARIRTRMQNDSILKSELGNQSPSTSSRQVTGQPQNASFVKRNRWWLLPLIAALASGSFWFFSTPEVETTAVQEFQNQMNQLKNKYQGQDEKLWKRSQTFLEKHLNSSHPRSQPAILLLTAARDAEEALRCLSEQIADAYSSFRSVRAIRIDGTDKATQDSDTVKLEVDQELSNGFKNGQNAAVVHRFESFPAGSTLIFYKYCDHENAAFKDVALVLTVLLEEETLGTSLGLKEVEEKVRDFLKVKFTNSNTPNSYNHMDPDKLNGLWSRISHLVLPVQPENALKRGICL
Chain of Left-right determination factor 2 (Homo sapiens) (O00292 whole entry, looked up): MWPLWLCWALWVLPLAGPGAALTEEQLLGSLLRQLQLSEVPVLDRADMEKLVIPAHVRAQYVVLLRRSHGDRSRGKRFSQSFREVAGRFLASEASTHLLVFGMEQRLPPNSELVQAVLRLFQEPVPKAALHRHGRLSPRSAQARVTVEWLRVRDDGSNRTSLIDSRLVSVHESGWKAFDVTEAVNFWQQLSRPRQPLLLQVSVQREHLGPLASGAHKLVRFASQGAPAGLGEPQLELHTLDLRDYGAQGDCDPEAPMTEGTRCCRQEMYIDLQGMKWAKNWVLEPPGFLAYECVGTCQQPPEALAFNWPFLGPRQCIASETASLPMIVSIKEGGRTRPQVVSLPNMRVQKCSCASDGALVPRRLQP
Chain of Epidermal growth factor receptor (Homo sapiens) (P00533 whole entry, looked up): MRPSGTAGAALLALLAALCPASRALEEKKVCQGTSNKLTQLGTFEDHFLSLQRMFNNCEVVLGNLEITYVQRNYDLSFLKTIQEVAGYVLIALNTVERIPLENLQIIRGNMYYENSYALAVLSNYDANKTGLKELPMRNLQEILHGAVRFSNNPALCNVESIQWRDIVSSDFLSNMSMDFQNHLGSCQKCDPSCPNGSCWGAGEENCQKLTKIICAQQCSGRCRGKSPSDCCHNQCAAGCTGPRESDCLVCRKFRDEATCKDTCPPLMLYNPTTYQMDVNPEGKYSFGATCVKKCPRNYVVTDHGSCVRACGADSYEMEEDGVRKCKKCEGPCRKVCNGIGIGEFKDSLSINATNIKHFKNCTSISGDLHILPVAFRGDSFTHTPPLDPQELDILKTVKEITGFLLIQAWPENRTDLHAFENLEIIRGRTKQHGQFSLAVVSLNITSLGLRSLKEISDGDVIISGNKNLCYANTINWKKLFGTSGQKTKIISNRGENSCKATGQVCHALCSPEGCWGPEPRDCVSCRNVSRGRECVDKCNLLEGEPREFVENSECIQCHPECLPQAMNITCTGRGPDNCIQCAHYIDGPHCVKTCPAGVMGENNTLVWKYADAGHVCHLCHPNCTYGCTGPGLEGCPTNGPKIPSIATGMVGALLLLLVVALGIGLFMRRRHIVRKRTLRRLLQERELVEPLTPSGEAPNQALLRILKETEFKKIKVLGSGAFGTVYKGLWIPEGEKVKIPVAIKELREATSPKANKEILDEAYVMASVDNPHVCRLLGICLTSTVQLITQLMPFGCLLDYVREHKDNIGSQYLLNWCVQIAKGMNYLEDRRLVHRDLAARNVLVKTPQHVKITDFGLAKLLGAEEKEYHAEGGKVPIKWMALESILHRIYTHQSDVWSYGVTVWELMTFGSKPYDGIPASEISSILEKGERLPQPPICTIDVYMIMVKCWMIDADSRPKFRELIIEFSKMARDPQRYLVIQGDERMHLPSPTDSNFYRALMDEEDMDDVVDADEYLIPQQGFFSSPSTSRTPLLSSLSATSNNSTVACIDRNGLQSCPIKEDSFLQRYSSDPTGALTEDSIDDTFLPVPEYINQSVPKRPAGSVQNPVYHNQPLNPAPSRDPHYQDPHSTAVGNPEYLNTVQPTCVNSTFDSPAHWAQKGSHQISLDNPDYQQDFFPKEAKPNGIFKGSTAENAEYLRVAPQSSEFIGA
Chain of Follistatin-related protein 3 (Homo sapiens) (O95633 whole entry, looked up): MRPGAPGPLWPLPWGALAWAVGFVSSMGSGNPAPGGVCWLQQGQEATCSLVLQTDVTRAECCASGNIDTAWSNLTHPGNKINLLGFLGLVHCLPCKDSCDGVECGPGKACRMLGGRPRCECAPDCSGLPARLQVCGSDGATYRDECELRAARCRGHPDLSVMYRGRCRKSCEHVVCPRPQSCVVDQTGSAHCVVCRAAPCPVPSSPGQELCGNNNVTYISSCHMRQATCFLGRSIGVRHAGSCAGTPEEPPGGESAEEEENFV

For the compound `C=CCN(CCCCC)C(=O)C1N(CCOCCO)C(=O)C2C(C(=O)O)C3C=CC21O3` (stereo not given), the composite z-score in experiment [1] is 0.128 and 1.72; in experiment [2], -0.344 and -0.208; in experiment [3] it was 0.77 and 0.925; in experiment [5], -1.48 and -1.61; in [6], -1.97 and -0.615; in experiment [7] it was -1.74 and -1.79. For the same compound, the composite z-score in experiment [8] was -1.54 and -1.58; in experiment [9], -2.58 and -3.23; in experiment [10], -1.97 and -1.95; in [11], -1.53 and -0.495; in [13], -2.78 and -1.83; in [14], -0.368 and -0.355. In addition, the composite z-score is 1.01 and 1.07 in experiment [15]; -0.276 and -0.328 in experiment [16]; 0.0048 and -0.124 in experiment [17]; -0.149 and -0.201 in [18]; -1.04 and 1.94 in [19]; -1.16 and -3.11 in experiment [20]. For the same compound, the z-score was 0.8 (inactive) and 1.24 (inactive) in experiment [4]; -0.586 and 0.715 in [12].
As for `CC(C)OC(=O)C=C1C[C@@H](c2cccc(C(F)(F)F)c2)O[C@@H](c2cccc(C(F)(F)F)c2)O1`, the composite z-score is 0.937 and 1.55 in experiment [1]; 0.326 and -0.186 in experiment [2]; 0.605 and -0.185 in experiment [3]; -0.135 and -0.527 in experiment [5]; 0.335 and 0.267 in experiment [6]; -1.14 and -1.45 in experiment [7]. Moreover, the composite z-score in [8] was -0.815 and -1.39; in experiment [9] it was -0.49 and -0.776; in experiment [10] it was -0.347 and -0.587; in [11], 1.34 and 0.979; in [13] it was -0.906 and -0.656; in experiment [14], 1.21 and 0.297. Moreover, the composite z-score in [15] was 0.831 and 0.224; in experiment [16] it was 0.0433 and -0.218; in experiment [17], 0.04 and -0.162; in experiment [18] it was 0.509 and 0.655; in experiment [19] it was 1.03 and 0.0622; in experiment [20], 0.613 and 0.269. The z-score in experiment [4] was 1.12 (inactive) and -1.24 (inactive); in experiment [12], -1.55 and -2.35.
`CO[C@@H]1COC(=O)[C@H](Cc2ccccc2)NC(=O)CC=C[C@@H](C)[C@H](OC)COC(=O)[C@@H](C)NC(=O)CC=C[C@H]1C`: the composite z-score is 1.58 and 0.899 in experiment [1]; -0.447 and -0.987 in experiment [2]; -1.06 and -1.37 in [3]; 0.497 and 0.956 in experiment [5]; 1.07 and 0.496 in experiment [6]; 0.882 and 0.64 in experiment [7]. Also, the composite z-score in experiment [8] is 1.29 and 0.876; in [9], 0.696 and 1.67; in [10] it was 1.42 and 0.336; in experiment [11], 0.946 and 0.026; in experiment [13], 0.79 and 0.972; in experiment [14], -0.913 and -0.79. Besides, the composite z-score in [15] is -1.89 and -1.85; in experiment [16], -0.1 and -0.22; in [17], -0.362 and -0.102; in experiment [18], -0.201 and -0.278; in experiment [19], 0.596 and -0.19; in [20], -0.527 and -0.862. Further, the z-score in experiment [4] was -1.14 (inactive) and -1.29 (inactive); in experiment [12], -0.198 and 0.903.
As to `C=CC[C@@H](O)c1ccc(O)c(F)c1`, the composite z-score is 0.358 and 0.514 in experiment [1]; -0.388 and -0.293 in experiment [2]; 0.92 and 0.751 in experiment [3]; -1.38 and -0.756 in [5]; -1.43 and -0.85 in experiment [6]; -1.81 and -1.65 in experiment [7]. In addition, the composite z-score in experiment [8] is -2.63 and -1.02; in [9], -1.95 and -0.898; in experiment [10], -2.07 and -0.334; in experiment [11], -0.612 and -0.685; in experiment [13] it was -2.46 and -1.47; in experiment [14] it was -0.75 and -1.41. Also, the composite z-score is 0.0576 and -0.0804 in [15]; -0.0399 and -0.278 in experiment [16]; -0.332 and -0.124 in experiment [17]; -0.116 and -0.62 in experiment [18]; -0.635 and -0.47 in experiment [19]; -1.9 and -2.33 in experiment [20]. In addition, the z-score in [4] was -0.55 (inactive) and -1.23 (inactive); in [12], -0.947 and 0.848.
Turning to `CCOC(=O)[C@@H]1CC=C2CC1C(=O)N1CCC[C@@H]1[C@H]2O[Si](C)(C)C(C)(C)C` (stereo not given in full), the composite z-score was -0.632 and -0.617 in experiment [1]; -0.0776 and -0.228 in [2]; -0.0464 and -0.898 in experiment [3]; -0.182 and -1.24 in experiment [5]; -0.0945 and -1.32 in [6]; -0.762 and -0.649 in experiment [7]. The composite z-score is -0.552 and -0.744 in experiment [8]; 0.055 and -0.0246 in experiment [9]; 0.401 and 0.933 in experiment [10]; -1.02 and -0.733 in experiment [11]; -0.355 and 0.279 in experiment [13]; -1.9 and -1.57 in experiment [14]. Further, the composite z-score is -0.312 and -1.91 in experiment [15]; -0.0512 and -0.252 in experiment [16]; 0.0611 and -0.2 in [17]; -0.0863 and -0.48 in experiment [18]; -0.496 and -1.03 in experiment [19]; -0.922 and -1.49 in experiment [20]. For the same compound, the z-score was 0.474 (inactive) and 0.337 (inactive) in experiment [4]; -0.558 and -1.14 in experiment [12].
Turning to `COC(=O)[C@H](C)NC(=O)CCC1CC(OC(=O)NCCc2ccc(F)cc2)CC2(CCCC(COC(=O)NCCCN3CCCC3=O)O2)O1` (stereo not given in full), the composite z-score was 1.07 in experiment [1]; -0.0361 in [2]; 0.778 in experiment [3]; 1.14 in experiment [5]; 1.28 in experiment [6]; 0.597 in experiment [7]. In addition, the composite z-score in [8] was 1.36; in experiment [9] it was 1.44; in experiment [10] it was -0.0362; in experiment [11], 1.39; in experiment [13] it was 1.21; in [14], 0.95. For the same compound, the composite z-score in experiment [15] is -0.387; in experiment [16], -0.172; in [17], 0.0278; in experiment [18], 0.33; in experiment [19] it was 1.05; in experiment [20], 1.14. Moreover, the results for the z-score in experiment [4] and in experiment [12] were -0.247 (inactive) and -2.21, respectively.
